Measured values published in PubChem BioAssay.
Values without a mark were called inactive. The rule behind the calls is not given here.

What follows are compounds tested against Pantothenate synthetase (Mycobacterium tuberculosis (strain ATCC 25618 / H37Rv)) (UniProt P9WIL5) (assay: Recombinant Mtb pantothenate synthetase (PanC) inhibitors, coupled enzyme, confirmatory (AID 375;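 note: 0% = full reaction with vehicle and 100% = no enzyme background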)). Conditions: coupled enzyme assay; at 10 µM, hits give high values.
Sequence of Pantothenate synthetase (Mycobacterium tuberculosis (strain ATCC 25618 / H37Rv)) (P9WIL5 whole entry, looked up): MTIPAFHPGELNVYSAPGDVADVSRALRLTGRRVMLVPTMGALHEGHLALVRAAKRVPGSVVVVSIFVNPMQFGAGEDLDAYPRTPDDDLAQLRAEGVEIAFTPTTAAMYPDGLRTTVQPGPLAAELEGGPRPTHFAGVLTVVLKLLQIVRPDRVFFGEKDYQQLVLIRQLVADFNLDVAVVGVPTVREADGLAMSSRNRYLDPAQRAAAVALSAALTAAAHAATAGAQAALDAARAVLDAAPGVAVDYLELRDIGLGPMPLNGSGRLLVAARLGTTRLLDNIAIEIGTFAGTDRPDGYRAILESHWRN
Work on Cc1cccn2cc(-c3ccccc3)nc12 yielded an inhibition of 0%. CCCOC(=O)c1ccc(-c2c(C)noc2-c2ccc(OC)cc2O)o1 was tested, and the inhibition was 0%. With Cc1ccc2c(c1)NC(=O)C(CC(=O)NCCN(CC(C)C)CC(C)C)O2 (stereo not given) the inhibition was 2%. In the case of COc1ccccc1N1CCN(C/C(O)=C(\C#N)c2nc(-c3ccccc3)cs2)CC1, the inhibition is reported as 2%. CC(C)N(Cc1nc(-c2ccccc2)no1)C(=O)CCCN1C(=O)c2ccccc2C1=O gave an inhibition of 9%. CCN1CCCC1CNC(=O)c1cc2c(=O)n(C)c3ccccc3c2n1C (stereo not given) was tested, and the inhibition was 0%. With Cc1cc(N2CCN(c3ccccn3)CC2)n2nc(C)nc2n1 the inhibition was 1%. Compound CCOC(=O)c1cc2c(=O)n3ccccc3nc2n(CC2CCCO2)c1=NC(C)=O (stereo not given) has an inhibition of 4%. With CCCCCCC(=O)c1c(C)[nH]c(C(=O)OCC)c1C the inhibition was 1%. For C=C(Cl)COC(=O)[C@H]1C2C=CC(C2)C1C(=O)O (stereo not given in full), the inhibition was 2%. c1cnc2c(SCc3ccc(-c4nnco4)cc3)cccc2c1 showed an inhibition of 2%. Compound COc1ccc(-n2c(SCc3ccc(C#N)cc3)nnc2-c2ccccn2)cc1 has an inhibition of 0%. In the case of CCOC(=O)C1CCCN(c2nc3ccccc3nc2C(C#N)C(=O)NCc2ccccc2)C1 (stereo not given), the inhibition is reported as 0%. COc1ccccc1NCN1C(=O)CCC1=O gave an inhibition of 3%. In the case of COCCNC(=O)C(c1ccncc1)N(C(=O)Cn1nnc2ccccc21)c1ccc(OC)cc1 (stereo not given), the inhibition is reported as 0%. In the case of COC(=O)CSc1nc2sc3c(c2c(=O)n1C1CCCCC1)CCN(C)C3, the inhibition is reported as 0%. In the case of Cc1nc2ccc(F)cc2cc1C(=O)NCC1CCCO1 (stereo not given), the inhibition is reported as 0%. COc1cc(C2CC(=O)NC3=C2C(=O)CC(C)(C)C3)ccc1O (stereo not given) was tested, and the inhibition was 0%. In the case of CCOc1ccccc1Nc1ncnc2ccccc12, the inhibition is reported as 6%. For CCOC(=O)c1ccc(NC(=O)Cn2cc3c(n2)CCC(C)C3)cc1 (stereo not given), the inhibition was 8%. Work on O=c1[nH]c(/C(=N\O)c2ccccc2)no1 yielded an inhibition of 0%. Work on CCOC(=O)N1CCC(NC(=O)Cn2c3c(c(-c4ccccc4Cl)cc2=O)CCC3)CC1 yielded an inhibition of 0%. CCOC(=O)C1=C(C)NC(=O)C(C#N)C1c1ccco1 (stereo not given) showed an inhibition of 5%. CCC(NC(C)C)C(O)c1ccc(O)c2[nH]c(=O)ccc12 (stereo not given) showed an inhibition of 0%. Work on CCOC(=O)N1CCN(C(=O)c2c(-c3ccccc3)noc2C)CC1 yielded an inhibition of 0%. With Cc1cc(Br)ccc1NC(=O)CNC(=O)CSc1n[nH]c(N)n1 the inhibition was 6%. O=C(NCCN1CCOCC1)c1ccc2c(c1)N(Cc1ccccc1)C(=O)CS2 showed an inhibition of 0%. Compound CN(C)/C=C1\N=C(c2ccc3c(c2)OCO3)OC1=O has an inhibition of 0%. Work on COc1ccc(CN(CC(=O)NCC2CCCO2)C(=O)CNS(=O)(=O)c2ccc(C)cc2)cc1 (stereo not given) yielded an inhibition of 9%. Cc1ccc2cc(CCNC(=O)C(C)C)c(=O)[nH]c2c1C showed an inhibition of 3%. CCN(CC)S(=O)(=O)c1ccc(Cl)c(C(=O)OC)c1 gave an inhibition of 8%. With COc1ccc2nc(NC(=O)C(NS(=O)(=O)c3cccs3)C(C)C)sc2c1 (stereo not given) the inhibition was 0%. In the case of CCCCc1nccn1CCn1ccnc1CCCC, the inhibition is reported as 0%. For Cc1oc(-c2cccc(Cl)c2)nc1CN1CCC(C(=O)N2CCN(c3ccccc3F)CC2)CC1, the inhibition was 2%. For CNC(=O)c1c(O)c2cccc3c2n(c1=O)CC3, the inhibition was 1%. For CC(C)c1nc(N2CCN(C(=O)c3ccco3)CC2)c2c3c(sc2n1)CCCC3, the inhibition was 1%. c1cn(C23CC4CC(CC(C4)C2)C3)cn1 gave an inhibition of 0%. In the case of Cc1nn(-c2ccc(F)cc2)c2sc(C(=O)OCC(=O)N3CCC(C)CC3)cc12, the inhibition is reported as 0%. Compound COc1ccc(C2=NO[C@@H]3C(=O)N(c4ccc5c(c4)OCCO5)C(=O)[C@H]23)cc1OC has an inhibition of 3%. For Cc1cc(NC(=O)CSc2nccn2-c2ccc(Cl)cc2)no1, the inhibition was 0%.
